Counter-ions that a name gives are not always drawn. ± gives the standard deviation of the averaged measurements.
Experiments:
[1] = system: Saccharomyces cerevisiae BY4741 SeMeCo community; experiment: mean cell size (pixel area) (pixels); higher = larger cells; settings: 10 µM; 24 h; SM minimal medium
Procedure, shortened: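 Mean cell pixel area per well was determined by automated confocal microscopy with Harmony analysis of paraformaldehyde-fixed cells. The cells, a Saccharomyces cerevisiae BY4741 community of four plasmids that each complement one auxotrophy and carry a fluorescent marker, were incubated for 24 h with drug at a final 10 µM in SM medium in 384-well plates. Numbers are averaged over 3 replicates. Same SeMeCo high-content imaging drug screen: Selleck FDA-approved drugs at 10 µM, 24 h in SM medium, 384-well plates, 3 replicates.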

[2] = system: Saccharomyces cerevisiae BY4741 SeMeCo community; experiment: z-score of prototroph abundance vs DMSO median; higher = larger share of this subpopulation than in DMSO controls; settings: 10 µM; 24 h; SM minimal medium; subpopulation (auxotrophy): Prototroph
Procedure, shortened: (§1)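 A Saccharomyces cerevisiae BY4741 community carried four plasmids, each restoring one auxotrophy and encoding a distinct fluorescent protein. It was pre-grown overnight to OD600 1.0, diluted to 0.3, and 70 µl was added to 384-well plates acoustically predosed with library drugs (10 µM final), then grown 24 h in minimal SM medium. Cells were paraformaldehyde-fixed and imaged by automated confocal microscopy, with single-auxotroph fluorescent strains setting thresholds and autofluorescence correction. Each subpopulation's abundance was scored as a z-score against the vehicle-well median.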

[3] = system: Saccharomyces cerevisiae BY4741 SeMeCo community; experiment: z-score of subpopulation abundance vs DMSO median, subpopulation auxotrophic for M; higher = larger share of this subpopulation than in DMSO controls; settings: 10 µM; 24 h; SM minimal medium; subpopulation (auxotrophy): M
Procedure, shortened: as §1

[4] = system: Saccharomyces cerevisiae BY4741 SeMeCo community; experiment: z-score of subpopulation abundance vs DMSO median, subpopulation auxotrophic for L; higher = larger share of this subpopulation than in DMSO controls; settings: 10 µM; 24 h; SM minimal medium; subpopulation (auxotrophy): L
Procedure, shortened: as §1

[5] = system: Saccharomyces cerevisiae BY4741 SeMeCo community; experiment: z-score of subpopulation abundance vs DMSO median, subpopulation auxotrophic for U; higher = larger share of this subpopulation than in DMSO controls; settings: 10 µM; 24 h; SM minimal medium; subpopulation (auxotrophy): U
Procedure, shortened: as §1

[6] = system: Saccharomyces cerevisiae BY4741 SeMeCo community; experiment: z-score of subpopulation abundance vs DMSO median, subpopulation auxotrophic for H; higher = larger share of this subpopulation than in DMSO controls; settings: 10 µM; 24 h; SM minimal medium; subpopulation (auxotrophy): H
Procedure, shortened: as §1

[7] = system: Saccharomyces cerevisiae BY4741 SeMeCo community; experiment: z-score of subpopulation abundance vs DMSO median, subpopulation auxotrophic for LU; higher = larger share of this subpopulation than in DMSO controls; settings: 10 µM; 24 h; SM minimal medium; subpopulation (auxotrophy): LU
Procedure, shortened: as §1

[8] = system: Saccharomyces cerevisiae BY4741 SeMeCo community; experiment: z-score of subpopulation abundance vs DMSO median, subpopulation auxotrophic for LM; higher = larger share of this subpopulation than in DMSO controls; settings: 10 µM; 24 h; SM minimal medium; subpopulation (auxotrophy): LM
Procedure, shortened: as §1

[9] = system: Saccharomyces cerevisiae BY4741 SeMeCo community; experiment: z-score of subpopulation abundance vs DMSO median, subpopulation auxotrophic for HM; higher = larger share of this subpopulation than in DMSO controls; settings: 10 µM; 24 h; SM minimal medium; subpopulation (auxotrophy): HM
Procedure, shortened: as §1

[10] = system: Saccharomyces cerevisiae BY4741 SeMeCo community; experiment: z-score of subpopulation abundance vs DMSO median, subpopulation auxotrophic for HU; higher = larger share of this subpopulation than in DMSO controls; settings: 10 µM; 24 h; SM minimal medium; subpopulation (auxotrophy): HU
Procedure, shortened: as §1

[11] = system: Saccharomyces cerevisiae BY4741 SeMeCo community; experiment: z-score of subpopulation abundance vs DMSO median, subpopulation auxotrophic for UM; higher = larger share of this subpopulation than in DMSO controls; settings: 10 µM; 24 h; SM minimal medium; subpopulation (auxotrophy): UM
Procedure, shortened: as §1

[12] = system: Saccharomyces cerevisiae BY4741 SeMeCo community; experiment: z-score of subpopulation abundance vs DMSO median, subpopulation auxotrophic for HL; higher = larger share of this subpopulation than in DMSO controls; settings: 10 µM; 24 h; SM minimal medium; subpopulation (auxotrophy): HL
Procedure, shortened: as §1

[13] = system: Saccharomyces cerevisiae BY4741 SeMeCo community; experiment: z-score of subpopulation abundance vs DMSO median, subpopulation auxotrophic for HLM; higher = larger share of this subpopulation than in DMSO controls; settings: 10 µM; 24 h; SM minimal medium; subpopulation (auxotrophy): HLM
Procedure, shortened: as §1

[14] = system: Saccharomyces cerevisiae BY4741 SeMeCo community; experiment: z-score of subpopulation abundance vs DMSO median, subpopulation auxotrophic for HUM; higher = larger share of this subpopulation than in DMSO controls; settings: 10 µM; 24 h; SM minimal medium; subpopulation (auxotrophy): HUM
Procedure, shortened: as §1

[15] = system: Saccharomyces cerevisiae BY4741 SeMeCo community; experiment: z-score of subpopulation abundance vs DMSO median, subpopulation auxotrophic for LUM; higher = larger share of this subpopulation than in DMSO controls; settings: 10 µM; 24 h; SM minimal medium; subpopulation (auxotrophy): LUM
Procedure, shortened: as §1

[16] = system: Saccharomyces cerevisiae BY4741 SeMeCo community; experiment: z-score of subpopulation abundance vs DMSO median, subpopulation auxotrophic for HLUM; higher = larger share of this subpopulation than in DMSO controls; settings: 10 µM; 24 h; SM minimal medium; subpopulation (auxotrophy): HLUM
Procedure, shortened: as §1

Row | SMILES | mean cell size [1] | z-score of prototroph abundance [2] | z-score of subpopulation abundance [3] | z-score of subpopulation abundance [4] | z-score of subpopulation abundance [5] | z-score of subpopulation abundance [6] | z-score of subpopulation abundance [7] | z-score of subpopulation abundance [8] | z-score of subpopulation abundance [9] | z-score of subpopulation abundance [10] | z-score of subpopulation abundance [11] | z-score of subpopulation abundance [12] | z-score of subpopulation abundance [13] | z-score of subpopulation abundance [14] | z-score of subpopulation abundance [15] | z-score of subpopulation abundance [16]
1 | OCCN1CCN(CC/C=C2/c3ccccc3Sc3ccc(C(F)(F)F)cc32)CC1 [Flupenthixol dihydrochloride] | 12.24 ± 0.076 | -0.24 | -0.29 | 1.34 | -0.72 | 0.73 | 0.47 | 0.75 | 0.47 | 0.56 | -0.35 | 0.88 | 0.33 | -0.33 | 0.65 | -0.47
2 | c1ccc2[nH]c(-c3cscn3)nc2c1 [Thiabendazole] | 12.3 ± 0.24 | 0.41 | 0.77 | -0.23 | -0.7 | -0.52 | -0.61 | 0.06 | -0.37 | -0.69 | -0.41 | -0.01 | -0.38 | 0.33 | 0.16 | -0.43
3 | O=C(O)CCC(=O)Nc1ccc(S(=O)(=O)Nc2nccs2)cc1 [Succinylsulfathiazole] | 12.52 ± 0.1 | 0.73 | -0.13 | -0.22 | 0.33 | – | -0.4 | -0.35 | -0.78 | – | 0.02 | -0.84 | -1.01 | -0.33 | -0.95 | -0.62
4 | CSc1nc2cc(Cl)c(Oc3cccc(Cl)c3Cl)cc2[nH]1 [Triclabendazole] | 13.1 ± 0.54 | 1.8 | – | -0.07 | -0.92 | 5.63 | 0.92 | -2.65 | -3.03 | 2.73 | -5.17 | 3.65 | 7.41 | -1.46 | – | 4.69
5 | C[C@H](Nc1ncnc2nc[nH]c12)c1cc2cccc(Cl)c2c(=O)n1-c1ccccc1 [Duvelisib (IPI-145, INK1197)] | 12.37 ± 0.1 | -0.55 | -0.39 | 1.3 | 0.89 | 0.93 | – | 0.42 | -0.47 | -0.03 | -0.3 | – | 0.18 | -0.67 | – | 0.98
6 | C=C[C@]1(C)C[C@@H](OC(=O)CSC(C)(C)CNC(=O)[C@H](N)C(C)C)[C@]2(C)[C@H](C)CC[C@]3(CCC(=O)[C@H]32)[C@@H](C)[C@@H]1O [Valnemulin HCl] | – | -0.65 | 0.05 | – | – | 0.85 | 0.87 | 0.54 | 0.32 | 1.22 | 0.26 | 0.85 | – | 0.58 | 0.67 | 0.48
7 | Clc1ccc(COC(Cn2ccnc2)c2ccc(Cl)cc2Cl)c(Cl)c1 (stereo not given) [Miconazole] | 12.5 ± 0.13 | -9.47 | – | -2.13 | 2.67 | 27.8 | 4.36 | -1.8 | 0.94 | – | – | – | 12.2 | 6.04 | 0.67 | 9.68
8 | CC/C(=C(\c1ccccc1)c1ccc(OCCN(C)C)cc1)c1ccccc1 [Tamoxifen] | 11.75 ± 0.092 | -0.91 | 0.18 | – | -0.18 | – | 0.89 | 1.82 | 0.93 | 1.39 | 0.21 | – | – | 0.85 | 0.23 | 0.09
9 | Cn1cc(C(=O)[C@@H]2CCc3[nH]cnc3C2)c2ccccc21 [Ramosetron Hydrochloride] | 12.6 ± 0.16 | -0.53 | – | -0.44 | 0.51 | -0.29 | 0.85 | 0.12 | 0.78 | -0.53 | 0.33 | -0.22 | 1.18 | -0.01 | 0.32 | 0.88
10 | C(=C\c1ccccc1)/CN1CCN(C(c2ccccc2)c2ccccc2)CC1 [Cinnarizine] | 12.21 ± 0.081 | -1.14 | -1.68 | – | 1.39 | -0.62 | 1.38 | -0.47 | -0.68 | 1.5 | – | 0.34 | -0.32 | 1.64 | 0.8 | 0.66
11 | CCOC(=O)C1=C(C)NC(C)=C(C(=O)OC)C1c1cccc(Cl)c1Cl (stereo not given) [Felodipine] | 12.57 ± 0.072 | 2.53 | 3.86 | – | -6.72 | 3.29 | – | 4.88 | 4.69 | -6.8 | -7.8 | 4.71 | 8.73 | -5.68 | -4.09 | -1.13
12 | COC(=O)Nc1nc2cc([S+]([O-])c3ccccc3)ccc2[nH]1 (stereo not given) [Oxfendazole] | 12.59 ± 0.1 | – | 0.39 | – | 1.29 | 0.08 | 0.48 | -1.48 | -0.28 | 0.76 | 0.53 | 0 | – | 0.73 | -0.67 | -1.07
13 | Clc1ccc(C(Cn2ccnc2)OCc2c(Cl)cccc2Cl)c(Cl)c1 (stereo not given) [Isoconazole nitrate] | 12.1 ± 0.18 | – | -0.17 | – | 2.14 | 21 | -1.43 | – | 3.75 | 11.7 | 5.43 | 3.07 | 13.3 | 4.65 | -0.77 | 9.4
14 | CCN(CC)C(=O)N1CCN(C)CC1 [Diethylcarbamazine citrate] | 12.6 ± 0.14 | 0.16 | -0.11 | – | 0.67 | -0.57 | – | -0.13 | -0.19 | -0.43 | – | -1.04 | 0.15 | – | -0.5 | -0.66
